The text below walks through data of PubChem BioAssay (NCI).

Each structure is given as a SMILES string. About 83,000 compounds went through this panel and 20% of them were active in at least one assay; those are over-represented in the sample as a whole.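 Testing used 96-well plates and a 48-hour single-concentration exposure. Example: -40 means 40% of the starting cells died.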 Active and inactive are the calls of the source. Rule for the calls: active = growth percent below 10; inactive = the rest.

The test system of the first assay is K-562 leukemia. The experiment in a line: NCI-60 one-dose screen, 48 h (100 = growth as untreated, 0 = no growth, -100 = all killed). As to conditions: 10 µM unless noted.
For the molecule `Cc1ccc2oc(=O)cc(-c3cc(-c4cc5ccccc5oc4=O)nc(N)c3C#N)c2c1`, the growth was 81% (inactive).

Consider `Cc1[nH]c(/C=C2\C(=O)Nc3ccc(F)cc32)c(C)c1C(=O)NC[C@H](O)CN1CCOCC1`, for which the growth is 24% (inactive). `O=C(Nc1cn[nH]c1-c1nc2ccc(CN3CCOCC3)cc2[nH]1)NC1CC1`: the growth was 12.7% (inactive). Take `O=C1CSC(c2c(F)cccc2Cl)N1NC(=O)C(O)(c1ccccc1)c1ccccc1` (stereo not given): the growth is 80.3% (inactive). For `O=C1C=CC2(NN=C(c3ccccc3)N2c2cccc(Cl)c2)C(Cl)=C1` (stereo not given), the growth was 28.6% (inactive). Same read-out and setting: as for `Cc1ccc(N=C2CSc3nnc(-c4csc5c4CCCC5)n3N2)cc1`, the figure is 10.7% (inactive); as for `Cc1cc(-c2cc(OC(=O)c3ccccc3)ccc2Cl)cc2nnc(Nc3ccc(OCCN4CCCC4)cc3)nc12`, -21.5% (active).

`Cc1cc(O)cc(-c2c(-c3ccnc(-c4cccnc4)c3)cnn2C)c1`: the growth was 57.8% (inactive).

The test system of a further assay is MALME-3M melanoma. Described as above. Particulars: 10 µM unless noted.
Turning to `CCOc1cc2ncc(C#N)c(Nc3ccc(F)c(Cl)c3)c2cc1NC(=O)/C=C/CN(C)C`, the growth was -77.5% (active). Still for that read-out and setting: as for `CCN(CC)CCNC(=O)c1c(C)[nH]c(/C=C2\C(=O)Nc3ccc(F)cc32)c1C`, the figure is -82.6% (active); as for `COc1ccc2c(CCC(c3ccccc3)c3ccccc3)c3[n+](cc2c1OC)CCc1cc2c(cc1-3)OCO2`, -7.17% (active). Same read-out and setting: to `C[C@@H](Oc1cc(-n2cnc3ccc(CN4CCN(C)CC4)cc32)sc1C(N)=O)c1ccccc1C(F)(F)F` belongs 21% (inactive); to `CC(C)=CCc1cc2c(cc1O)C1=C(C(=O)C3=C(NCCS3(=O)=O)C1=O)C(C=C(C)C)O2` (stereo not given), -42.9% (active). In the case of `CC(N)C(Cc1ccc(Cl)cc1)c1ccc(Cl)cc1` (stereo not given), the growth was 80.3% (inactive). Same read-out and setting: as for `Clc1nc(Cl)c2ncn(CC#CCn3cnc4c(Cl)nc(Cl)nc43)c2n1`, the figure is -74.5% (active); as for `O=C(Cc1ccc(-c2ccc(OCCN3CCOCC3)cc2)cn1)NCc1ccccc1`, 40.4% (inactive); as for `Cc1nc(NC(=O)N2CCC[C@H]2C(N)=O)sc1-c1ccnc(C(C)(C)C(F)(F)F)c1`, 43.8% (inactive). The same measure, in the same setting: as for `COc1ccc2c(CCCc3ccc(Cl)cc3Cl)c3[n+](cc2c1OC)CCc1cc2c(cc1-3)OCO2`, the figure is -28.7% (active); as for `Cc1c(Cn2c(C)nc3c(C(=O)O)cc(N4CCOCC4)cc32)cccc1C(F)(F)F`, 91.8% (inactive); as for `COc1cc2nccc(Oc3ccc(NC(=O)C4(C(=O)Nc5ccc(F)cc5)CC4)cc3)c2cc1OC`, 0.11% (active). In the case of `C=CCCCC(=O)CCC(=O)OCC1O[C@@H](O[C@@H]2C(O)[C@@H](OC(C)=O)C(C)O[C@H]2O[C@H](CC=C)CCCCC)C(O)[C@@H](OC(=O)/C(C)=C/C)[C@@H]1OC(=O)/C=C/c1ccccc1` (stereo not given in full), the growth is 17.7% (inactive).

Consider `O=c1[nH]ccc2c(S(=O)(=O)N3CCCNCC3)cccc12`, for which the growth is 82.2% (inactive). The same measure, in the same setting: as for `CC1(C=O)NC(=O)NC1=O` (stereo not given), the figure is 118% (inactive); as for `Cc1ccc(NC(=O)c2ccc(CN3CC[C@H](N(C)C)C3)c(C(F)(F)F)c2)cc1Nc1nccc(-c2cncnc2)n1`, -79.2% (active). On the same count and under the same terms, to `O=C(Nc1cccc(Cl)c1)Nc1ncc(CCNc2ncnc3ccsc23)s1` belongs 19% (inactive).

For `Cn1ccnc1C(=O)/C=C/c1ccc(CC(=O)Nc2ccc(Br)cc2)cc1`, the growth was 75.5% (inactive). `CNC(=O)c1nn(C)c2c1C(C)(C)Cc1cnc(Nc3ccc(N4CCN(C)CC4)cc3)nc1-2`: the growth is -8.73% (active). For `COc1cccc2cc(-c3nc(C4CCC(C(=O)O)CC4)n4ncnc(N)c34)[nH]c12` (stereo not given), the growth is -12% (active).

As to `CNc1ncc2cc(-c3cc(NC(=O)NCCC(C)(C)C)c(F)cc3C)c(C)nc2n1`, the growth is 1.23% (active). For the molecule `Cc1cc(C(=O)Nc2cc(Oc3ccc4nc(NC(=O)C5CC5)cn4n3)ccc2C)n(C)n1`, the growth is -5.45% (active). On to `O=C(Cc1ccc(/C=C/C(=O)c2ncc[nH]2)cc1)Nc1ccc(Br)cc1`, for which the growth was 74.4% (inactive). On the same count and under the same terms, as for `CCc1ccc(C2=C(O)C(=O)C(c3ccc(CC)cc3)=C(O)C2=O)cc1`, the figure is -15.1% (active).

Take `CNC(=O)c1cccc2cc(Oc3ccnc4cc(OCC5(N)CC5)c(OC)cc34)ccc12`: the growth was 74.3% (inactive). On to `CCCCN1CCCC[C@@H]1C(=O)N[C@H](C(=O)N(C)[C@H](CCc1nc(C(=O)N[C@@H](Cc2ccccc2)C[C@H](C)C(=O)OC)cs1)C(C)C)C(C)C`, for which the growth was 45.1% (inactive). Still for that read-out and setting: as for `C=CC(=O)Nc1cc2c(Nc3ccc(F)c(Cl)c3)ncnc2cc1OCCCN1CCOCC1`, the figure is 27.3% (inactive).

Turning to `NC(=O)c1c(OCc2c(F)cc(Br)cc2F)nsc1NC(=O)NCCCCN1CCCC1`, the growth was -79.8% (active).

With `Cc1cc(N(CCNc2ccnc3cc(Cl)ccc23)Cc2ccc3c(c2)OCO3)nc(N2CCN(C)CC2)n1`, the growth was -71.6% (active). The same measure, in the same setting: to `Cc1ccc2oc(=O)cc(-c3cc(-c4cc5ccccc5oc4=O)nc(N)c3C#N)c2c1` belongs 51.3% (inactive); to `Cc1[nH]c(/C=C2\C(=O)Nc3ccc(F)cc32)c(C)c1C(=O)NC[C@H](O)CN1CCOCC1`, -7.48% (active). Same read-out and setting: to `O=C(Nc1cn[nH]c1-c1nc2ccc(CN3CCOCC3)cc2[nH]1)NC1CC1` belongs 51.8% (inactive); to `O=C1CSC(c2c(F)cccc2Cl)N1NC(=O)C(O)(c1ccccc1)c1ccccc1` (stereo not given), 82.1% (inactive); to `O=C1C=CC2(NN=C(c3ccccc3)N2c2cccc(Cl)c2)C(Cl)=C1` (stereo not given), 107% (inactive). On the same count and under the same terms, to `Cc1ccc(N=C2CSc3nnc(-c4csc5c4CCCC5)n3N2)cc1` belongs 70.6% (inactive); to `Cc1cc(-c2cc(OC(=O)c3ccccc3)ccc2Cl)cc2nnc(Nc3ccc(OCCN4CCCC4)cc3)nc12`, 79.2% (inactive); to `Cc1cc(O)cc(-c2c(-c3ccnc(-c4cccnc4)c3)cnn2C)c1`, 49.7% (inactive).
